For test [1], the target named is Phospholipid hydroperoxide glutathione peroxidase GPX4 (Homo sapiens) (UniProt P36969). Briefly: Primary qHTS Assay for Inhibitors of Recombinant Selenoprotein Glutathione Peroxidase 4 (GPX4) (AID 1845192). Note: nearly all actives have a fitted effect of over 65% in size. Note: potency is the fitted concentration of half-maximal effect. In a few lines: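 NADPH consumption followed by fluorescence at 340/450 nm, t=0 and after 15 min at room temperature. Reaction started with cumene hydroperoxide (0.5 mM final) after 30 min compound–GPX4 preincubation; final 200 nM GPX4, 100 nM GR, 1 mM GSH, 0.5 mM NADPH.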
In general terms: Quantitative high-throughput screening tests each substance at several concentrations.

Test [2] concerns Nanoluciferase (engineered Oplophorus gracilirostris luciferase). The test is described as follows: Primary Nanoluciferase (NLuc) qHTS assay for identification of artifact compounds. (AID 1845222).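 Note: NLuc secreted into diluted conditioned medium of S16 cells; series mostly up to about 54 µM.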 In a few lines: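 NLuc from S16 cell medium (1:55) plus test compounds, 15 min, room temperature. Luminescence after Nano-Glo (1:100) addition, 5 min.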
The nature of test [3]: Primary redox qHTS assay for identification of artifact compounds. (AID 1845223). The essentials:
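Redox-cycling detection via DTT (250 uM final) oxidation coupled to Amplex Red (25 uM)/HRP (250 mU/mL) in HBSS. 15 min preincubation plus 30 min after DTT, room temperature. Ex/Em 525/598 nm; 4-parameter Hill fit against DMSO and 10 uM DA3003.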

The nature of test [4]: Quantitative High-Throughput drug screen in 47 multiple myeloma cell lines against the NCATS MIPE library collection: FR4_PLB cell viability assay (AID 1918924; note: nearly all actives have a fitted effect of over 35% in size; note: potency is the fitted concentration of half-maximal effect). The essentials: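 Approved and investigational drugs from MIPE 4.0 were added by pin tool to 500 cells per well. After 48 hours at 37C, ATP-based CellTiter-Glo luminescence indicated remaining viability.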
Test [5] is described as follows: Quantitative High-Throughput drug screen in 47 multiple myeloma cell lines against the NCATS MIPE library collection: AMO1_DSMZ cell viability assay (AID 1918927; note: nearly all actives have a fitted effect of over 30% in size; note: potency is the fitted concentration of half-maximal effect). In a few lines:
(§1)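 Steps: seed 500 cells per well; pin-transfer MIPE 4.0 library; incubate 48 h at 37C, 5% CO2, humidified; add CellTiter-Glo, 5 min room temperature; read luminescence.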

Test [6] can be described thus: Quantitative High-Throughput drug screen in 47 multiple myeloma cell lines against the NCATS MIPE library collection: EJM_DSMZ cell viability assay (AID 1918926; note: nearly all actives have a fitted effect of over 30% in size; note: potency is the fitted concentration of half-maximal effect). The essentials: as §1
Test [7] in a line: Quantitative High-Throughput drug screen in 47 multiple myeloma cell lines against the NCATS MIPE library collection: Delta47_JCRB cell viability assay (AID 1918925; note: nearly all actives have a fitted effect of over 45% in size; note: potency is the fitted concentration of half-maximal effect). In a few lines: as §1
Test [8] deals with Luciferin 4-monooxygenase (Photinus pyralis) (UniProt P08659). Briefly: Primary firefly luciferase (FLuc) qHTS assay for identification of artifact compounds. (AID 1845220). Note: nearly all actives have a fitted effect of over 60% in size. The essentials: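 FLuc 10 nM; luciferin 10 uM; ATP 10 uM; Tris-acetate pH 7.6, Mg-acetate 10 mM; 15 min RT preincubation; 5 min reaction; luminescence.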
Test [9] in a line: Primary fluorescence-based thiol-reactive (MSTI) qHTS assay for identification of artifact compounds. (AID 1845221).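 Note: series mostly up to about 54 µM; thiol-reactive compounds lower the probe fluorescence signal; nearly all actives have a fitted effect of over 65% in size.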 The essentials: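 First, 4 uM MSTI in 2% DMSO/PBS pH 7.4 was dispensed; next, compounds were added; then plates sat 1 h at room temperature without light. Finally, emission at 598 nm was recorded.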

Records with an inconclusive call do not appear. The source made the active and inactive calls. Calls come from the whole dose curve; as a rule, active = well fitted curve in the direction sought with a large enough effect; inconclusive = small, poorly fitted or top-dose-only effect, or another doubt; inactive = no such curve, though single readings can be large; an effect the other way counts as inactive or inconclusive.

Chain of Phospholipid hydroperoxide glutathione peroxidase GPX4 (Homo sapiens) (P36969 whole entry, looked up): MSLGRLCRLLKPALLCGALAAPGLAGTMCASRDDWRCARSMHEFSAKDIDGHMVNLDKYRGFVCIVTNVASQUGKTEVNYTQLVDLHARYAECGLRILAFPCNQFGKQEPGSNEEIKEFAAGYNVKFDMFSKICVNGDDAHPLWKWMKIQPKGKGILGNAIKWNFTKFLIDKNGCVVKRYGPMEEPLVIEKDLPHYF

Take `Cc1csc(NC(=O)c2sc3nc4c(c(C(F)(F)F)c3c2N)CCC4)n1`: the Potency result in [1], in test [4] and in test [5] was “inactive” throughout. The call in test [2] and in test [3] was inactive.
With `CC1(C)SCCN(S(=O)(=O)c2ccc(OCC#CCO)cc2)[C@@H]1C(=O)NO`, the Potency entry in test [6] was “inactive”. Also, in [5], the Potency is 2.64 µM (active).
With `CCOC(=O)N[C@@H]1CC[C@@H]2[C@@H](C1)C[C@H]1C(=O)O[C@H](C)[C@H]1[C@@H]2C=Cc1ccc(-c2cccc(F)c2)cn1`, in test [5], the Potency was 18.7 µM (active).
Regarding `Cc1cccc(-c2nn(C(=S)Nc3ccccc3)cc2-c2ccnc3ccccc23)n1`, the Potency entry in test [4] and in [5] was “inactive” each time. For the same compound, the Potency in [7] was 16.6 µM (active); in test [6] it was 11.8 µM (active).
Take `CCCCNc1cc(C(=O)O)cc(S(N)(=O)=O)c1Oc1ccccc1`: the Potency entry in test [1], in test [4], in test [7], in [6] and in test [5] was “inactive” each time.
On to `COCC(=O)NCC=Cc1ccc2ncnc(Nc3ccc(Oc4ccc(C)nc4)c(C)c3)c2c1`, for which the Potency in test [4] was 26.4 µM (active); in test [7], 14.8 µM (active).
In the case of `Cc1cc(C=c2sc3nc4ccccc4n3c2=O)c(C)n1-c1ccccc1`, in [6], the Potency is 6.62 µM (active). In addition, the Potency entry in [5] is “inactive”.
As for `CC(C=CC1=C(C)CCCC1(C)C)=CC=CC(C)=CC(=O)O`, the Potency in test [6] was 13.2 µM (active).
As to `CC(C)(N)C(=O)N[C@H](COCc1ccccc1)C(=O)N1CCC2(CC1)CN(S(C)(=O)=O)c1ccccc12`, the Potency entry in [1], in [8] and in test [5] was “inactive” throughout. Moreover, the result in test [2] and in [3] was inactive. Further, the Potency in test [4] is 16.6 µM (active); in [7] it was 7.43 µM (active).
With `CCOc1cc(C=C2C(=O)N(c3ccccc3)N=C2C)cc(Cl)c1OCC(=O)OC`, the Potency result in test [4] and in [5] was “inactive” in each case. Further, the Potency in test [7] was 9.35 µM (active); in test [6] it was 18.7 µM (active).
As to `CN(C)c1ccc(Nc2nc(N)n(C(=O)c3c(F)cccc3F)n2)cc1`, the Potency entry in [8] is “inactive”. Also, the outcome in test [2] and in test [3] was inactive. Further, the values for the Potency in test [7], in test [6] and in test [5] were 14.8 µM (active), 20.9 µM (active) and 4.69 µM (active), respectively.
On to `COc1ccc(-c2ccc3c(N4CCOC[C@H]4C)nc(N4CCOC[C@H]4C)nc3n2)cc1CO`, for which the Potency in test [4] is 0.0235 µM (active).
Take `Cc1ccccc1C(C(=O)NC1CCCC1)N(C(=O)Cn1cnc2ccccc21)c1cccc(F)c1` (stereo unspecified): the Potency was 16.6 µM (active) in test [7] and 0.0264 µM (active) in test [5]. Also, the Potency entry in [6] is “inactive”.
As to `CCC(=O)N[C@H]1CC[C@H](C(=O)N(C)c2ccc(-c3nc4ccccc4o3)cc2)C1`, the Potency entry in test [1] is “inactive”. The Potency in test [6] was 16.6 µM (active); in test [5] it was 11.8 µM (active).
As for `OCCn1cc(-c2cnc3nnn(Cc4ccc5ncccc5c4)c3n2)cn1`, the Potency in [1] was 14.3 µM (active). Also, the Potency result in test [8], in [9], in [4] and in [5] was “inactive” throughout. The compound was called inactive in test [2] and in test [3].
With `CCC(C)n1ncn(-c2ccc(N3CCN(c4ccc(OC[C@H]5CO[C@](Cn6cncn6)(c6ccc(Cl)cc6Cl)O5)cc4)CC3)cc2)c1=O` (stereo partly specified), the Potency result in test [1] and in test [8] was “inactive” throughout. The result in test [2] and in test [3] was inactive. Also, the Potency in test [6] is 2.96 µM (active).
For the compound `S=C(NCc1ccc2c(c1)OCO2)N1CCN(c2ncnc3c2oc2ccccc23)CC1`, the Potency result in [8] and in [9] was “inactive” throughout. In addition, the call in test [2] and in test [3] was inactive. For the same compound, the Potency was 27 µM (active) in test [4], 1.08 µM (active) in [7] and 2.7 µM (active) in [5].
Regarding `COc1cc2nccc(Oc3ccc(NC(=O)NC4CC4)c(Cl)c3)c2cc1C(N)=O`, the Potency entry in test [1] and in [8] was “inactive” each time. The compound was called inactive in test [2] and in [3]. The Potency in test [4] is 23.5 µM (active); in [7], 13.2 µM (active); in test [6] it was 2.09 µM (active); in [5], 2.09 µM (active).
As for `C[C@]12CC[C@H](O)CC1=CC[C@@H]1[C@H]2CC[C@]2(C)C(c3cccnc3)=CC[C@H]12`, the Potency result in test [4], in test [7], in test [6] and in [5] was “inactive” in each case.
Regarding `CCCn1c(=O)c2[nH]c(C34CC5CC3C[C@@H](C5)C4)nc2n(CCC)c1=O`, the Potency result in test [1], in test [4] and in [7] was “inactive” each time. Further, the figures for the Potency in test [6] and in test [5] were 16.6 µM (active) and 0.0264 µM (active), respectively.
As for `N#CC[C@H](C1CCCC1)n1cc(-c2ncnc3[nH]ccc23)cn1`, the Potency entry in test [8] was “inactive”. The call in test [2] and in test [3] was inactive. For the same compound, the Potency in test [6] was 7.43 µM (active); in [5], 6.62 µM (active).
For `CCc1cc(Nc2nccc(-c3c(-c4ccc(OC)c(C(=O)Nc5c(F)cccc5F)c4)nc4ccccn34)n2)c(OC)cc1N1CCC(N2CCN(S(C)(=O)=O)CC2)CC1`, the Potency entry in test [1] and in [8] was “inactive” in each case. The compound was classed as inactive in test [2] and in [3]. For the same compound, the Potency in test [4] is 20.9 µM (active); in test [7], 5.26 µM (active); in [6], 10.5 µM (active).
As for `CCCc1nn(C)c2c(=O)[nH]c(-c3cc(S(=O)(=O)N4CCN(C)CC4)ccc3OCC)nc12`, the Potency result in test [1], in test [8], in [6] and in [5] was “inactive” throughout. Besides, the result in test [2] and in [3] was inactive.
For the compound `CC(C)(C)OC(=O)CN(Cc1ccc(Cl)cc1)Cc1ccc([N+](=O)[O-])s1`, the Potency entry in test [1], in [4] and in [6] was “inactive” throughout.
As to `Cn1cc(-c2ccc3nnc(C(F)(F)c4ccc5ncccc5c4)n3n2)cn1`, the Potency result in [1], in test [8], in [4] and in [6] was “inactive” each time. Further, the compound was classed as inactive in test [2]. Also, the Potency in test [5] is 13.2 µM (active).
With `Oc1cccc(-c2nc(N3CCOCC3)c3oc4ncccc4c3n2)c1`, the Potency in [4] is 0.0762 µM (active); in [6], 6.79 µM (active); in test [5], 0.171 µM (active).
In the case of `O=S(=O)(N=Cc1c(O)ccc2ccccc12)c1cccs1`, in test [6], the Potency entry was “inactive”.
Take `COc1ccc(-c2oc3cc(OC)ccc3c2C(=O)c2ccc(C#N)cc2)cc1`: in test [5], the Potency is 7.43 µM (active).
Regarding `CCOc1ccc(Cc2cc([C@@H]3O[C@H](CO)[C@@H](O)[C@H](O)[C@@H]3O)ccc2Cl)cc1`, the Potency result in test [4] was “inactive”. Moreover, the Potency in [5] is 14.8 µM (active).
